{"source": "the supplement of paper PMC9950053", "note": "Counter-ions that a name gives are not always drawn."}
{"tested_on": "Danio rerio larvae (5 dpf)", "assay": "combined upward orientation toward moving lines (periods 7-14) minus DMSO control (percentage points); higher = more orientation with moving lines than DMSO larvae", "conditions": "10 µM; exposure time: 3 h pre-incubation + 3 h imaging", "procedure": "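Wild-type 5 dpf zebrafish larvae (n=48 per drug, 96-well plates, 28.5 °C) were exposed to Tocris FDA-approved library compounds at 10 µM (0.1% DMSO) for 3 h before and 3 h during imaging. Images were taken every 6 s during visual (moving coloured lines) and acoustic stimuli, and larvae were tracked with the DeepLabCut-based Z-LaP Tracker. Each behavioural measure is the treated-group mean minus the DMSO vehicle control mean (n=844), in percentage points. This mapping covers compounds with 4-character plate codes.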"}
{"smiles": "O=c1[nH]c2ccccc2n1C1CCN(CCCC(c2ccc(F)cc2)c2ccc(F)cc2)CC1", "note": "[Pimozide]", "combined upward orientation toward moving lines": -5.82}
{"smiles": "COc1cc2c(cc1OC)C1CC(=O)C(CC(C)C)CN1CC2", "note": "(stereo unspecified) [Tetrabenazine]", "combined upward orientation toward moving lines": -21.4}
{"smiles": "C=C1C[C@@H]2[C@H](CC[C@]3(C)C(=O)CC[C@@H]23)[C@@]2(C)C=CC(=O)C=C12", "note": "[Exemestane]", "combined upward orientation toward moving lines": 1.27}
{"smiles": "CN1C[C@H](C(=O)N[C@]2(C)O[C@@]3(O)[C@@H]4CCCN4C(=O)[C@H](Cc4ccccc4)N3C2=O)C[C@@H]2c3cccc4[nH]cc(c34)C[C@H]21", "note": "[Dihydroergotamine mesylate]", "combined upward orientation toward moving lines": -20.6}
{"smiles": "N[C@@H]1C[C@H]1c1ccccc1", "note": "[Tranylcypromine hydrochloride]", "combined upward orientation toward moving lines": 1.03}
{"smiles": "CC[C@@H](C(N)=O)N1CCCC1=O", "note": "[Levetiracetam]", "combined upward orientation toward moving lines": -2.84}
{"smiles": "CC(C)C[C@H]1C(=O)N2CCC[C@H]2[C@]2(O)O[C@](NC(=O)[C@@H]3C=C4c5cccc6[nH]c(Br)c(c56)C[C@H]4N(C)C3)(C(C)C)C(=O)N12", "note": "[Bromocriptine mesylate]", "combined upward orientation toward moving lines": -39}
{"smiles": "C=CCN1C[C@H](C(=O)N(CCCN(C)C)C(=O)NCC)C[C@@H]2c3cccc4[nH]cc(c34)C[C@H]21", "note": "[Cabergoline]", "combined upward orientation toward moving lines": -13.9}
{"smiles": "CC(O)(CS(=O)(=O)c1ccc(F)cc1)C(=O)Nc1ccc(C#N)c(C(F)(F)F)c1", "note": "(stereo unspecified) [Bicalutamide]", "combined upward orientation toward moving lines": -2.4}
{"smiles": "CCN(C)C(=O)Oc1cccc([C@H](C)N(C)C)c1", "note": "[Rivastigmine tartrate]", "combined upward orientation toward moving lines": -5.99}
{"smiles": "Cc1cccc([C@H](C)c2c[nH]cn2)c1C", "note": "[Dexmedetomidine hydrochloride]", "combined upward orientation toward moving lines": -0.0673}
